Screening results: PubChem BioAssay, Broad Institute
DUX4 inh: blocks DUX4-driven transcriptional activation; 293T-iDUX4 ZSCAN4-Gaussia luciferase reporter, 24 h; stronger effect = lower value; activity change, negative = inhibition, % (concentration not given with the values); actives 0.8% (n = 37,000);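 active = mean inhibition of at least 10% in the main channel, exceeding the control channel by a set limit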
Hits are given with their value; 0 = inactive; ! = not confirmed by another sample. This excerpt belongs to a sample that is enriched for hits.

SMILES | DUX4 inh
O=C(C[C@H]1C[C@H]2c3cc(NC(=O)Cc4ccncc4)ccc3O[C@H]2[C@@H](CO)O1)NCc1cc(F)ccc1F | -21.3
COc1ccc(-c2ccc(C3[C@@H]4CN(C(=O)c5cnccn5)C[C@H]3N4)cc2)cc1 (stereo partly drawn) | -32.2
COc1ccc(-c2ccc(C3[C@@H]4CN(S(=O)(=O)c5ccccc5C)C[C@H]3N4)cc2)cc1 (stereo partly drawn) | -42.4!
CO[C@@H]1CN(C)C(=O)c2ccc(NC(=O)NC(C)C)cc2OC[C@H](C)N(CC2CC2)C[C@H]1C | 0
CO[C@H]1CC[C@@H]2CCN(C)C(=O)[C@@H](C)CN(C)C(=O)c3cccc(C#N)c3OC[C@H]1O2 | 0
O=C(c1cccc(F)c1)N1CC[C@@H]2[C@H](CO)Nc3ccc(C#CC4CC4)cc3[C@@H]21 | 0
COc1ccccc1CN1[C@H](CO)[C@@H](c2ccccc2)C12CN(C(C)=O)C2 | 0
O=C(Nc1cccc(F)c1)N1C[C@@H]2N[C@H](C1)C2c1ccc(-c2cncnc2)cc1 (stereo partly drawn) | 0
Cc1ccc(S(=O)(=O)N2CC[C@@H]3[C@H]2c2cc(C#Cc4cccnc4)ccc2N(C)[C@H]3CO)cc1 | 0
CN1[C@@H]2c3ccc(-c4ccccc4)c(=O)n3C[C@H]1[C@H](CO)[C@H]2C(=O)NCC1CCCCC1 | 0
Cc1ccccc1-c1ccc(C2[C@@H]3CN(Cc4cccnc4)C[C@H]2N3)cc1 (stereo partly drawn) | -24.3
CN1CCCCN2[C@H](C1)[C@@H](c1ccc(-c3ccc(F)cc3)cc1)[C@@H]2CO | 0
CCCC(=O)Nc1ccc2c(c1)C(=O)N(C)C[C@@H](OC)[C@@H](C)CN(C(=O)C1CCCC1)[C@@H](C)CO2 | 0
Cc1cccc(-c2ccc([C@H]3[C@H]4CN(CCC(F)(F)F)CCCCN4[C@H]3CO)cc2)c1 | -49
CNC(=O)C[C@H]1CC[C@@H]2[C@H](COC[C@H](O)CN2Cc2ccc(C(F)(F)F)cc2)O1 | 0
O=C(c1cccc(F)c1)N1CC[C@@H]2[C@H]1c1cc(-c3cccc(F)c3)ccc1N[C@@H]2CO | 0
O=C(Cc1ccccc1)N1CC(=O)N2[C@@H](CO)[C@@H](c3ccc(C#CCc4ccccc4)cc3)[C@@H]2C1 | 0
CC(C)CC#Cc1ccc([C@H]2[C@@H](CO)N3C(=O)CN(C(=O)Cc4ccccc4)C[C@H]23)cc1 | 0
COCC(=O)NC[C@H]1[C@@H](c2ccc(C3=CCCC3)cc2)[C@H](CO)N1C(=O)C1CC1 | 0
COCC(=O)N1CC(=O)N2[C@H](CO)[C@H](c3ccc(C#Cc4cccnc4)cc3)[C@H]2C1 | -21.7
O=C(Nc1cccc(F)c1)N1CCCCN2[C@H](C1)[C@@H](c1ccc(-c3ccncc3)cc1)[C@@H]2CO | 0
CN(C)C(=O)c1ccc(-c2ccc(C3[C@@H]4CN(S(=O)(=O)c5ccccc5F)C[C@H]3N4)cc2)cc1 (stereo partly drawn) | 0
C[C@@H]1CN([C@@H](C)CO)C(=O)c2ccccc2-c2ccccc2CO[C@@H]1CN(C)Cc1ccc(O)cc1 | 0
COc1ccc(S(=O)(=O)N2CCCCN3[C@H](CO)[C@@H](c4ccc(C5=CCCC5)cc4)[C@@H]3C2)cc1 | 0
O=C(CN1CCOCC1)N1CCCCN2[C@H](CO)[C@@H](c3ccc(C#Cc4ccccc4F)cc3)[C@@H]2C1 | -36
SMILES | DUX4 inh
N#Cc1ccc(-c2ccc(C3[C@@H]4CN(C(=O)C5CCCCC5)C[C@H]3N4)cc2)cc1 (stereo partly drawn) | -52!
Cc1cccc(S(=O)(=O)N2CCCCN3[C@@H](CO)[C@H](c4ccc(C#C[C@@H](C)O)cc4)[C@@H]3C2)c1 | -26.5
C/C=C/c1ccc(C2[C@@H]3CN(S(=O)(=O)c4ccccc4F)C[C@H]2N3)cc1 (stereo partly drawn) | 0
C[C@@H]1CN([C@@H](C)CO)C(=O)CCCn2cc(nn2)CO[C@@H]1CN(C)C | 0
Cc1ccccc1S(=O)(=O)N1CC[C@H]2[C@@H](CO)N(C)c3ccc(Br)cc3[C@H]21 | 0
COCC#Cc1ccc([C@H]2[C@@H](CO)N3CCCCN(S(=O)(=O)c4ccc(OC)cc4)C[C@H]23)cc1 | 0
CN1c2ccc(-c3cccc(F)c3)cc2[C@H]2[C@H](CCN2C(=O)C2CCC2)[C@H]1CO | 0
N#C[C@@H]1[C@@H](c2ccc(-c3cccc(F)c3)cc2)[C@@H](CO)N1C(=O)NC1CCCC1 | 0
COc1cccc(NC(=O)N2CC(=O)N3[C@H](CO)[C@@H](c4ccc(C#CC5CCCCC5)cc4)[C@H]3C2)c1 | 0
COc1ccc2c3c(n(C)c2c1)[C@H](CO)N(C(C)=O)CC31CN(C(=O)c2ccccc2)C1 | -30.2
CCS(=O)(=O)N1CCCCN2[C@H](CO)[C@H](c3ccc(-c4ccccc4C)cc3)[C@H]2C1 | 0
CN(C)CC(=O)N1[C@@H](CO)[C@H](c2ccccc2)C12CN(C(=O)c1ccc(F)cc1)C2 | 0
C[C@@H]1CN([C@@H](C)CO)C(=O)c2ccccc2-c2ccccc2CO[C@@H]1CN(C)Cc1cccnc1 | 0
O=S(=O)(c1ccccc1)N1CCCCN2[C@@H](CO)[C@@H](c3ccc(C#CC4CCCC4)cc3)[C@@H]2C1 | 0
COc1ccc2c3c([nH]c2c1)[C@H](CO)N(C(=O)CN1CCOCC1)CC31CN(C(=O)NC(C)C)C1 | 0
C[C@@H]1CCCCO[C@H](CN(C)C(=O)CCC(F)(F)F)[C@H](C)CN([C@H](C)CO)C(=O)c2cc(NS(=O)(=O)c3cccs3)ccc2O1 | 0
O=C(c1cccc(F)c1)N1CC[C@@H]2[C@H](CO)Nc3ccc(-c4ccccc4F)cc3[C@@H]21 | -31.8
O=C(NC1CCC1)[C@H]1[C@H](CO)[C@H]2Cn3c(ccc(/C=C/c4ccccc4)c3=O)[C@H]2N1Cc1cncnc1 | 0
COCC#Cc1ccc([C@@H]2[C@H]3CN(S(=O)(=O)c4ccc(OC)cc4)CCCCN3[C@H]2CO)cc1 | 0
C[C@@H]1CN([C@@H](C)CO)C(=O)c2c(c3ccccc3n2C)-c2ccccc2CO[C@@H]1CN(C)C | 0
CN1C(=O)c2cc(NS(=O)(=O)c3ccc(Cl)cc3)ccc2OC[C@H]2O[C@H](CC(=O)O)CC[C@H]21 | 0
O=C(Cc1ccccc1)N1CC[C@@H]2[C@@H](CO)Nc3ccc(-c4cccc(F)c4)cc3[C@@H]21 | 0
N#Cc1cccc(-c2ccc(C3[C@H]4CNC[C@@H]3N4C(=O)Nc3cccc(F)c3)cc2)c1 (stereo partly drawn) | 0
N#Cc1cccc(-c2ccc(C3[C@@H]4CN(C(=O)C5CCCCC5)C[C@H]3N4)cc2)c1 (stereo partly drawn) | -52!
Cc1ccc(S(=O)(=O)N2CC[C@H]3[C@@H](CO)N(C)c4ccc(C#Cc5cccnc5)cc4[C@H]32)cc1 | 0
C/C=C/c1ccc([C@@H]2[C@@H](CO)N3CCCCN(S(=O)(=O)c4cccc(C)c4)C[C@H]23)cc1 | -16.8
COc1ccc2c3c(n(C)c2c1)[C@@H](CO)N(C(=O)c1ccc(F)cc1)CC31CCN(CC2CC2)CC1 | 0
CN1CCN(C(=O)c2cc3c(c(-c4cccc(-c5ccc(C(=O)N(C)C)cc5)c4)n2)[C@H](CCO)N([S@@](=O)C(C)(C)C)C3)CC1 | 0
COc1cccc(C#Cc2ccc3c(c2)[C@@H]2[C@@H](CCN2C(=O)c2ccccc2F)[C@@H](CO)N3)c1 | 0
COCC(=O)Nc1ccc2c(c1)[C@@H]1C[C@@H](CC(=O)N3CCOCC3)O[C@@H](CO)[C@@H]1O2 | 0
